Screens: PubChem, National Center for Advancing Translational Sciences (NCATS)
Most compounds without a hit are left out; they make up all but 7.9% or so of the library.
HCV inhibitor: HCV inhibition. Huh7.5.1 HCVcc-Cre infection, luciferase reporter, 44 h. Potency, µM (highest dose often 41.8 µM), inactives show at the top dose activity change, negative = inhibition, usual class: inhibitors. 3.4% of 340,000 active; active means well fitted inhibition curve with a large enough effect; inconclusive means small, poorly fitted or top-dose-only effect, or another doubt; inactive means no such curve, though single readings can be large or run the other way; further: potency means the concentration at half of the fitted maximal effect
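HCVcc-Cre virus at an moi near 0.5 was added right after compound to cells cultured 4 h from seeding (1,000 cells/well). Luciferase activity was determined 44 h later, 15 min after substrate addition at RT.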
MARV entry inh: blocks Marburg virus binding to or entry into cells | 1.8% of 300,000 active | Marburg virus pseudotyped entry inhibition, cell reporter | AID 540276 | Potency, µM (doses to about 37.8 µM), without a hit: at the top dose activity change, negative = inhibition, hits mostly inhibitors; calls by dose curve; tested in HEK293 cells; further: potency means the concentration at half of the fitted maximal effect
HCMV inh: human cytomegalovirus inhibition. HFF cells, HCMV-luciferase reporter, 72 h; hits give low values. activity change, negative = inhibition, % at 57.5 µM. 4.5% of 410,000 active. AID 1259415; in the data active means activity change below about -60%; inconclusive means no clear call, values can overlap the other calls; inactive means above about -39%
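After 16 h attachment at 37C, HFF cells received test compound and HCMV-luciferase (1 PFU/cell); reporter luminescence read 72 h later, data normalized against buffer-only and known inhibitor Salinomycin.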
FMDV inh: blocks foot and mouth disease virus; FMDV antiviral cell-based qHTS; Potency, µM (highest dose often 57.9 µM), inactives show top-dose activity change, negative = inhibition, most hits filed as inhibitors; 1.2% of 410,000 active; AID 1159524; calls by dose curve; tested in HEK293T cells; further: read-out not given here; potency means the concentration at half of the fitted maximal effect; nearly all actives have a fitted effect of over 45% in size
Lassa entry inh: Lassa virus entry inhibition; 1.2% of 300,000 active; AID 540256; Potency, µM (series often up to 37.9 µM), for inactives: at the highest dose activity change, negative = inhibition, usual class: inhibitors; Lassa virus pseudotype entry inhibition, cell reporter; calls by dose curve; tested in HEK293 cells; further: potency means the concentration at half of the fitted maximal effect; nearly all actives have a fitted effect of over 50% in size
Starred values were filed as active, the others as inactive; ? = inconclusive; . = no result given; [ ] = remark or other dose. On the % scale 0 is the no-effect control and ±100 the full control effect.

SMILES	HCV inhibitor	MARV entry inh	HCMV inh	FMDV inh	Lassa entry inh
CN(c1cccc(NC(=O)c2ccc(Cl)c(S(=O)(=O)Nc3ccccc3)c2)c1)S(C)(=O)=O	10µM*	3.7µM*	2	19%	-24%
CC1Sc2ccc(S(=O)(=O)N3CCC(C(=O)N(C)Cc4ccccc4)CC3)cc2NC1=O (stereo not given)	?	?	-64*	-42%	-4%[46.1 µM]
CN1CCC(Nc2nc(Br)cnc2N)CC1	.	.	10	.	.
NCCCCCCNS(=O)(=O)c1ccc2c(Cl)cccc2c1	.	.	.	32%	.
Cc1ccc(C)c(CN2C(=O)C(O)(c3c[nH]c4ccccc34)c3ccccc32)c1 (stereo not given)	.	?	-30	-16%	?
CC(=O)Nc1sc(N/N=C\c2ccccc2)nc1-c1cccs1	-2%	11%	-4	41%	20%
Cn1cc(-c2cc3c(Nc4ccc(OC(F)(F)F)cc4)nccc3[nH]2)cn1	.	.	-65*	.	.
O=C(O)/C=C/C(=O)Nc1ccc(NC(=O)c2ccccc2)c(Cl)c1	8.9µM*	?	?	-1%	?
O=C1/C(=C/c2ccccc2)SC(=S)N1CC(=O)N1CCCCC1c1cccnc1 (stereo not given)	?	.	-90*	?	.
CCCC(=O)Nc1nnc(S(=O)(=O)N(CC(C)C)c2ccccc2)s1	-1%	.	-25	-24%	.
CCC1CN(Cc2cccc3nccnc23)Cc2cc(OC)ccc2O1 (stereo not given)	.	.	.	1%	.
COCc1cccc(-c2cccc3c2COCC(=O)N3Cc2ccccc2)c1	.	.	-5	.	.
CCOC(=O)N1CCC(NC(=O)c2cc(COc3ccccc3SC)on2)CC1	16µM*	-20%	-39	0%	-28%
COc1cc(C=C2NC(=O)NC2=O)ccc1O	.	.	-31	-1%	.
S=C(Nc1ccc(Nc2ccccc2)cc1)Nc1ccccn1	10µM*	?	-95*	-20%	?
CCc1ccc(NC(=O)C2CCN(S(=O)(=O)c3c(C)noc3/C=C\c3ccc(OC)cc3)CC2)cc1	.	?	-32	?	29%[46.1 µM]
CCC(Cc1ccccc1)NS(=O)(=O)c1ccc2c(c1)NC(=O)C(C)S2 (stereo not given)	?	.	-86*	-16%	.
COc1ccc(C(=O)N=c2sc3c(C)ccc(OC)c3n2C)cc1OC	16µM*	.	83	44%	.
Nc1c(C(=O)Nc2ccc(Cl)cc2)sc2nc3c(cc12)N1CCC3CC1	.	0%[46.1 µM]	-86*	?	?
CC(C)(O)C#Cc1ccc(C(=O)N2CCN(c3ccc([N+](=O)[O-])cc3)CC2)cc1	?	?	-85*	?	?
COc1ccc(OC)c(NC(=O)c2cc(-c3c(C)cc(C)cc3O)n[nH]2)c1	10µM*	.	9	-24%	.
CCN(CC)S(=O)(=O)c1ccc2c(c1)nc(SCC(N)=O)n2-c1ccc(OC)cc1	-17%	-10%	-30	-28%	13µM*
COc1ccc(CCC(=O)NNC(=O)Nc2ccc(C(C)C)cc2)cc1	7%	5%[46.1 µM]	-9	1%	-16%[46.1 µM]
CCOc1ccc(C(=O)Nc2ccc3c(c2)N(C(C)=O)CCC3)cc1OCC	.	.	2	-61%	9%[46.1 µM]
O=C1c2ccc3c4c(ccc(c24)C(=O)N1c1cccc(O)c1)C(=O)N(c1cccc(O)c1)C3=O	5µM*	-1%	-88*	?	.
CN(C)C=Nc1ncc2c3ccccc3n(Cc3ccccc3)c2c1C#N	0%	3%	-28	-14%	-2%
COC(=O)[C@]1(Cc2ccccc2)N[C@H](CN(C)C(=O)Nc2ccc(C(F)(F)F)cc2)[C@@H]2C(=O)N(Cc3ccccc3)C(=O)[C@@H]21	13µM*	.	-11	0%	.
CN(C(=O)Cn1nc(C(=O)O)c2ccccc2c1=O)C1(C#N)CCCCC1	13%	.	-4	-23%	.
CN(CCOc1ccc(Cl)cc1)C(=O)c1ccccc1SCC(=O)N1CCCC1	10µM*	.	?	?	.
